High-throughput results from PubChem.
Many of the other results were omitted from the sample, so hits are more common in it than they were.
HT1080-NT tox = kills 2HG-producing HT-1080-NT fibrosarcoma cells; HT-1080-NT fibrosarcoma viability, CellTiter-Glo ATP luminescence, 48 h; Potency, µM (series often up to 46.1 µM), for inactives: top-dose activity, negative = less viability, usual class: cytotoxic; hit rate 1.6% among 360,000;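 note: NT is the 2HG producing partner of a matched IDH1 knockdown line; potency is the fitted concentration of half-maximal effect; 0% = DMSO-treated cells and -100% = media-only wells without cells; nearly all actives have a fitted effect of over 55% in size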
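Toxicity toward the 2HG-producing NT line was scored as %Activity, normalised to DMSO and no-cell wells, from CellTiter-Glo luminescence after 48 hours' treatment.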
DT40 TDP1 no CPT = qHTS for Inhibitors of human tyrosyl-DNA phosphodiesterase 1 (TDP1): qHTS in cells in absence of CPT. DT40 Tdp1-/- hTDP1 cells, no CPT, ATP luminescence, 48 h. Potency, µM (titrated, usually from 46.2 µM), for inactives: at the top dose activity change, negative = growth inhibition, most hits filed as inhibitors. hit rate 15% among 420,000. AID 686978, 2013; note: potency is the fitted concentration of half-maximal effect; nearly all actives have a fitted effect of over 55% in size
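Cells were dispensed at 400 per well, compounds added by pin tool, plates incubated ≥48 hr at 37 °C, then CellTiter-Glo added for 30 min at room temperature before luminescence reading. Line: DT40 Tdp1-/- complemented with hTDP1; camptothecin omitted.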
HT1080 IDH1KD tx = kills HT-1080 cells with IDH1 knockdown; Potency, µM (top dose mostly 46.1 µM), inactives show top-dose activity, negative = toxicity, most hits filed as cytotoxic; HT-1080 IDH1 knockdown viability, ATP luminescence, 48 h; hit rate 2% among 360,000;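 note: potency is the fitted concentration of half-maximal effect; 0% = DMSO wells and -100% = cell-free medium wells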
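Luminescent ATP read-out (CellTiter-Glo, 10 min at room temperature) after 48 h compound exposure at 37 °C gave viability of IDH1-knockdown HT-1080 cells. Activity was normalised to DMSO and cell-free wells, then fitted as concentration-response curves.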
ALOX12 inh = blocks human arachidonate 12S-lipoxygenase; purified 12hLO, xylenol orange hydroperoxide absorbance; Potency, µM (highest dose often 108 µM), inactives show top-dose activity change, negative = inhibition, usual class: inhibitors; hit rate 1.1% among 580,000; AID 1671190; note: potency is the fitted concentration of half-maximal effect
Target sequence (P18054 whole entry, looked up): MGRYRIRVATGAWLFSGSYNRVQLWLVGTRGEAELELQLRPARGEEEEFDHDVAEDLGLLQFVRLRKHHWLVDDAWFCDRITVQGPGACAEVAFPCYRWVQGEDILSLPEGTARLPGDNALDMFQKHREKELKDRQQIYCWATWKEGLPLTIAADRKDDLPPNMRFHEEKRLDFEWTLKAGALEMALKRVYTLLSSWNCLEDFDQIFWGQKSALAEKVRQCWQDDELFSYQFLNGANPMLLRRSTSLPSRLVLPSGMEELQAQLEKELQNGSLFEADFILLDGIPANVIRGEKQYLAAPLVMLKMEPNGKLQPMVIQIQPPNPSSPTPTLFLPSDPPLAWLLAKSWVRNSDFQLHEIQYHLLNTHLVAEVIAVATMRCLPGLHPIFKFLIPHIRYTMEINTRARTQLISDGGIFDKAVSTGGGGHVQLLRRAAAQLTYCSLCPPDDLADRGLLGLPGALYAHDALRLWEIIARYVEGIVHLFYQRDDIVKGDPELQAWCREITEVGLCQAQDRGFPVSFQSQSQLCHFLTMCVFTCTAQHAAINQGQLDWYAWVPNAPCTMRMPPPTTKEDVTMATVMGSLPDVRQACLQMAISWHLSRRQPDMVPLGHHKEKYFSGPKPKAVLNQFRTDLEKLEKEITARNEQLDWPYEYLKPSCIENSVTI
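Purified human 12hLO (150 nM final) in 25 mM Hepes, 0.01% Triton X-100, pH 7.0 was preincubated 15 min at room temperature with compound. Then 40 uM arachidonic acid was added, 30 min. Hydroperoxide was read by Fe-XO absorbance ratio 573/405 nm.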
TDP1 cell CPT = growth inhibition of DT40 Tdp1-/-;hTDP1 cells with camptothecin (screen for TDP1 inhibitors) | Potency, µM (series often up to 46.2 µM), inactives show top-dose activity change, negative = growth inhibition, hits mostly inhibitors | hit rate 12% among 420,000 | chicken DT40 Tdp1-/-;hTDP1 cells + 20 nM CPT, ATP luminescence, 48 h; note: potency is the fitted concentration of half-maximal effect; nearly all actives have a fitted effect of over 55% in size
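Cell growth measured by CellTiter-Glo luminescence after a minimum 48 h, 37 C compound exposure with 20 nM CPT in Tdp1-knockout DT40 cells stably expressing hTDP1, seeded 400/well; qHTS titration format.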
IL-1B inflam inh = inflammasome signaling inhibition, IL-1 beta readout. THP-1 LPS/ATP IL-1B secretion, AlphaLISA, 16 h; hits give low values. hit rate 4.7% among 360,000. activity change, % at 57.5 µM; in the data active = activity change below about -50%; inconclusive = mostly about -30% to -49%
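THP-1 cells pretreated 1 hr with compounds (up to 57.5 uM final), then stimulated with LPS (250 ng/mL final) plus ATP (1.25 mM final); secreted IL-1B measured by AlphaLISA after 16 hr, decreased signal indicating inhibition.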
* = called active by the depositor; [ ] = remark or other dose. Unless noted, calls come from the whole dose curve; as a rule, active = well fitted curve in the direction sought with a large enough effect; inconclusive = small, poorly fitted or top-dose-only effect, or another doubt; inactive = no such curve, though single readings can be large; an effect the other way counts as inactive or inconclusive. Unless noted, % is set by controls: 0 for no effect and ±100 for the full control effect.

`COC(CNC(=O)c1ccc2c(c1)ncn2-c1ccc(C)cc1C)OC` gave HT1080-NT tox 28%, DT40 TDP1 no CPT -9%, HT1080 IDH1KD tx 21%, ALOX12 inh inconclusive, TDP1 cell CPT 26% and IL-1B inflam inh 14.
CC(C)NC(=O)c1ccccc1OCc1ccc(Cl)cc1 was read as ALOX12 inh -1%.
`CCOc1ccc(C(C)=O)cc1COc1cccnc1[N+](=O)[O-]` gave HT1080-NT tox inconclusive, DT40 TDP1 no CPT 6.5µM*, HT1080 IDH1KD tx inconclusive, ALOX12 inh -13%, TDP1 cell CPT 6.5µM* and IL-1B inflam inh 25.
COc1ccc(N=CC2=C(O)c3ccccc3C2=O)c(OC)c1 was read as HT1080-NT tox inconclusive, DT40 TDP1 no CPT 18µM*, HT1080 IDH1KD tx -30%, ALOX12 inh 47%, TDP1 cell CPT inconclusive and IL-1B inflam inh -13.
`COC(CN1C(=O)C(O)=C(C(C)=O)C1c1ccccn1)OC` (stereo unspecified) gave HT1080-NT tox 9%, DT40 TDP1 no CPT 5%, HT1080 IDH1KD tx 5%, ALOX12 inh inconclusive, TDP1 cell CPT -4% and IL-1B inflam inh 7.
Screening CCOc1ccc(/C=C\C(=O)NC23CC4CC(CC(C4)C2)C3)cc1 returned ALOX12 inh 7%.
`Nn1c(SCc2ccccc2)nc2c(cnn2-c2ccccc2)c1=O` gave HT1080-NT tox 0%, DT40 TDP1 no CPT -18%, HT1080 IDH1KD tx -7%, ALOX12 inh 17%, TDP1 cell CPT inconclusive and IL-1B inflam inh inconclusive.
Screening COc1ccc(C)cc1NC(=O)Cc1csc(NC(=O)Nc2ccccc2OC)n1 returned HT1080-NT tox -20%, DT40 TDP1 no CPT 16µM*, HT1080 IDH1KD tx -9%, ALOX12 inh 1%, TDP1 cell CPT inconclusive and IL-1B inflam inh 39.
Screening COc1ccccc1NC1=C(Cl)C(=O)N(c2ccccc2)C1=O returned HT1080-NT tox 7%, DT40 TDP1 no CPT 3%, HT1080 IDH1KD tx 19%, ALOX12 inh -13%, TDP1 cell CPT 7% and IL-1B inflam inh 23.
For CCOc1cc(C(=O)N=c2sccn2C)cc(Br)c1OC the results were HT1080-NT tox 15%, DT40 TDP1 no CPT 18µM*, HT1080 IDH1KD tx -5%, ALOX12 inh inconclusive, TDP1 cell CPT 18µM* and IL-1B inflam inh inconclusive.
Screening CCN(CC(O)COc1ccc(C(C)(C)c2ccccc2)cc1)C12CC3CC(CC(C3)C1)C2 (stereo unspecified) returned ALOX12 inh -35%.
For CCOc1ccc(N2Cc3ccccc3C2)cc1 the results were HT1080-NT tox 8%, DT40 TDP1 no CPT inconclusive, HT1080 IDH1KD tx 3%, ALOX12 inh -3%[57.4 µM], TDP1 cell CPT -20% and IL-1B inflam inh 6.
Screening CN(C)c1nc(N)nc2c1ncn2C1OC(CO)CC1O (stereo unspecified) returned HT1080-NT tox 1%, DT40 TDP1 no CPT inconclusive, HT1080 IDH1KD tx 2%, ALOX12 inh 3%, TDP1 cell CPT inconclusive and IL-1B inflam inh -28.
`CCN(CC)C(=O)[C@H]1C[C@H](CC(=O)NCCCN(C)C)C(=O)N2CCc3c([nH]c4ccc(Cl)cc34)[C@]12C` gave HT1080-NT tox -23%, DT40 TDP1 no CPT inconclusive, HT1080 IDH1KD tx -11%, ALOX12 inh -6%, TDP1 cell CPT 18µM* and IL-1B inflam inh -52*.
For CCCS(=O)(=O)NC(=O)C1(C)CCN(C(=O)c2cc(C(C)(C)C)nn2C)C1 (stereo unspecified) the results were HT1080-NT tox 25%, DT40 TDP1 no CPT -7%, HT1080 IDH1KD tx 19%, ALOX12 inh -50%, TDP1 cell CPT 3% and IL-1B inflam inh -53*.
`CCCc1sc(N/N=C/c2ccccn2)nc1-c1ccc(F)cc1` gave HT1080-NT tox 2.8µM*, DT40 TDP1 no CPT 4.6µM*, HT1080 IDH1KD tx 3.2µM*, TDP1 cell CPT 4.6µM* and IL-1B inflam inh -100*.
`CS(=O)CC(O)(c1ccc(F)cc1)C1CC1` (stereo unspecified) gave HT1080-NT tox 1%, DT40 TDP1 no CPT -21%, HT1080 IDH1KD tx 2%, ALOX12 inh -5%, TDP1 cell CPT -7% and IL-1B inflam inh 12.
For Cc1cc(OCC(=O)N2CCCCC2CCN2CCOCC2)cc(C)c1Cl (stereo unspecified) the results were ALOX12 inh -22%.
Screening COc1ccc(-c2coc3cc(OCC(=O)OC(C)C)ccc3c2=O)cc1OC returned ALOX12 inh -65%.
`Cn1nc(C(=O)Nc2nc3ccccc3[nH]2)c2ccccc2c1=O` gave HT1080-NT tox 12%, DT40 TDP1 no CPT 16µM*, HT1080 IDH1KD tx 9%, ALOX12 inh -23%, TDP1 cell CPT 18µM* and IL-1B inflam inh -15.
`CCOC(=O)c1c(C)n(C)c2ccc(OCC(O)CNCCc3ccccc3)cc12` (stereo unspecified) gave HT1080-NT tox -24%, DT40 TDP1 no CPT inconclusive, HT1080 IDH1KD tx -13%, ALOX12 inh inconclusive, TDP1 cell CPT inconclusive and IL-1B inflam inh -60*.
Screening O=C(N[C@@H]1CCOC[C@H]1Oc1cccc(F)c1)c1ccc(-n2ccnc2)cc1 returned ALOX12 inh -1%.
Screening Cc1ccc(N2CC(C(=O)Nc3c4c(nn3C(C)(C)C)CS(=O)(=O)C4)CC2=O)cc1 (stereo unspecified) returned HT1080-NT tox -5%, DT40 TDP1 no CPT -4%, HT1080 IDH1KD tx 0%, ALOX12 inh -6%, TDP1 cell CPT -25% and IL-1B inflam inh 12.
Screening Cc1cc(C(c2ccc(O)cc2)c2cc(C)c(O)cc2C)c(C)cc1O returned HT1080-NT tox inconclusive, DT40 TDP1 no CPT -5%, HT1080 IDH1KD tx inconclusive, ALOX12 inh inconclusive, TDP1 cell CPT inconclusive and IL-1B inflam inh -82*.
For O=C(c1ccc(Br)cc1)N1CCCc2ccccc21 the results were HT1080-NT tox -6%, DT40 TDP1 no CPT inconclusive, HT1080 IDH1KD tx -19%, ALOX12 inh 2%, TDP1 cell CPT -5% and IL-1B inflam inh 6.
For COC(=O)[C@@]12CCCCN1[C@H](c1ccc(-c3ccc(Cl)c(Cl)c3)cc1)[C@H]1C(=O)N(C)C(=O)[C@H]12 the results were HT1080-NT tox -3%, DT40 TDP1 no CPT 16µM*, HT1080 IDH1KD tx 11%, ALOX12 inh inconclusive, TDP1 cell CPT 12µM* and IL-1B inflam inh 0.
Screening CC(C)C[C@H]1CNC(=S)N1C[C@H]1CCCN1C[C@H](Cc1ccc(O)cc1)N1C[C@H](Cc2ccccc2)N(CCc2ccccc2)C1=S returned HT1080-NT tox -19%, DT40 TDP1 no CPT inconclusive, HT1080 IDH1KD tx -4%, ALOX12 inh inconclusive, TDP1 cell CPT inconclusive and IL-1B inflam inh -22.
`CNc1ncnc2c1ncn2[C@H]1CN(CCOC)C[C@@H](CO)O1` gave HT1080-NT tox 0%, DT40 TDP1 no CPT inconclusive, HT1080 IDH1KD tx 27%, ALOX12 inh 8%, TDP1 cell CPT -16% and IL-1B inflam inh 31.
Screening C=CCc1c(C)nc(Nc2nc(C)c3ccc(C)cc3n2)[nH]c1=O returned ALOX12 inh -1%.
